# VDR inhibitor: Inhibitors of the vitamin D receptor (VDR): qHTS | 400,000 tested, 0.93% active | Vitamin D3 receptor (Homo sapiens), P11473 | Potency, µM, for the others: max response, negative = inhibition, actives largely listed as inhibitors | VDR-SRC2-3 peptide fluorescence polarization, 2 h; also: % is scaled to controls: 0 for no effect and ±100 for the full control effect
#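 FP read-out; VDR + SRC2-3 coactivator peptide; 23 nl compound by pintool; 2 h RT incubation; reagents held at 4 deg C, protected from light.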
# DT40 TDP1 CPT: qHTS for Inhibitors of human tyrosyl-DNA phosphodiesterase 1 (TDP1): qHTS in cells in presence of CPT; 420,000 tested, 12% active; Potency, µM (doses to about 46.2 µM), inactives show at the highest dose activity change, negative = growth inhibition, most hits filed as inhibitors; chicken DT40 Tdp1-/-;hTDP1 cells + 20 nM CPT, ATP luminescence, 48 h; also: % is scaled to controls: 0 for no effect and ±100 for the full control effect; nearly all actives have a fitted effect of over 55% in size
#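 Cell growth measured by CellTiter-Glo luminescence after a minimum 48 h, 37 C compound exposure with 20 nM CPT in Tdp1-knockout DT40 cells stably expressing hTDP1, seeded 400/well; qHTS titration format.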
# KAT2A inh: qHTS Assay for Inhibitors of GCN5L2 | GCN5L2 HAT assay, ThioGlo1 CoA-SH fluorescence | Potency, µM (titrated, usually from 58.9 µM), without a hit: at the top dose activity change, negative = inhibition, hits mostly inhibitors | 390,000 tested, 0.21% active; also: % is scaled to controls: 0 for no effect and ±100 for the full control effect
# Target sequence (Q92830 whole entry, looked up): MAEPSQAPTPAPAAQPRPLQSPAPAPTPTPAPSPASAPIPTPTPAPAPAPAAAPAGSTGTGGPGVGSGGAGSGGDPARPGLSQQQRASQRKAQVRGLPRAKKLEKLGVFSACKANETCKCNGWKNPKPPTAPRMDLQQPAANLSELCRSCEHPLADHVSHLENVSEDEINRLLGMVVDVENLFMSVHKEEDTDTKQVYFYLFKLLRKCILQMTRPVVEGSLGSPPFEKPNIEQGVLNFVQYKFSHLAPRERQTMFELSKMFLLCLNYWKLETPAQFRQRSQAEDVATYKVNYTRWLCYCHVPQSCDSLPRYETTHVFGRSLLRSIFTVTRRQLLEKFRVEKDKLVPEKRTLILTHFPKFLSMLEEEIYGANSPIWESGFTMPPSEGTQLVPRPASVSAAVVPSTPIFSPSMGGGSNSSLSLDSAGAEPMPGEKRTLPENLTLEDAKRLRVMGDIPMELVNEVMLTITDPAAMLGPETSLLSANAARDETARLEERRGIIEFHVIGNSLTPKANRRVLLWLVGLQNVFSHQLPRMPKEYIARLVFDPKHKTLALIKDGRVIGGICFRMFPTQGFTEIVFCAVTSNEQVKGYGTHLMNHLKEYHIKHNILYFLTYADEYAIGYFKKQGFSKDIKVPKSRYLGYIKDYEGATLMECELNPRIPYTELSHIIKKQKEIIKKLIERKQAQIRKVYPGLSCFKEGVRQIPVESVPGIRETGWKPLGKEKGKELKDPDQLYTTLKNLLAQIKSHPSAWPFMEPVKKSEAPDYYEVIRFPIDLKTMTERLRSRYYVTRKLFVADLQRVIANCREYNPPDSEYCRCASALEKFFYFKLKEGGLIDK
#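 ThioGlo1-coupled HAT assay: 20nM GCN5L2, 70uM acetyl-CoA, 75uM H3(1-25) peptide, pH 7.5. Fluorescence read at 340/540nm at start and after 20 min at room temperature.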
# TDP1 block: qHTS Assay for Inhibitors of Tyrosyl-DNA Phosphodiesterase (TDP1). Tyrosyl-DNA phosphodiesterase 1 (Homo sapiens), Q9NUW8. recombinant TDP1, AlphaScreen DNA substrate cleavage. Potency, µM (series often up to 130 µM), without a hit: top-dose activity change, negative = inhibition, hits mostly inhibitors. 350,000 tested, 0.28% active. AID 485290, 2010; also: % is scaled to controls: 0 for no effect and ±100 for the full control effect; nearly all actives have a fitted effect of over 40% in size
#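 Tdp1 1 nM final; 15 min RT w/ cpd; substrate 15 nM, 5 min; beads 10 ug/ml, 10 min; AlphaScreen read. Neg ctrl: no enzyme.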
# PLK1 PBD inh: qHTS for Inhibitors of PLK1-PDB (polo-like kinase 1 - polo-box domain): Primary Screen | Serine/threonine-protein kinase PLK1 (Homo sapiens), P53350 | Plk1 PBD binding of FITC phosphopeptide, fluorescence polarization | Potency, µM, without a hit: max response, negative = inhibition, most hits filed as inhibitors | 360,000 tested, 2.8% active | AID 720504, 2013; also: series mostly up to about 57 µM; % is scaled to controls: 0 for no effect and ±100 for the full control effect; nearly all actives have a fitted effect of over 65% in size
# DT40 TDP1 no CPT: qHTS for Inhibitors of human tyrosyl-DNA phosphodiesterase 1 (TDP1): qHTS in cells in absence of CPT; Potency, µM (series often up to 46.2 µM), for the others: top-dose activity change, negative = growth inhibition, usual class: inhibitors; 420,000 tested, 15% active; DT40 Tdp1-/- hTDP1 cells, no CPT, ATP luminescence, 48 h; also: % is scaled to controls: 0 for no effect and ±100 for the full control effect; nearly all actives have a fitted effect of over 55% in size
#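 Chicken DT40 Tdp1-/- cells stably complemented with human TDP1 were seeded at 400 cells/well with DMSO in place of 20 nM camptothecin. After compound pinning, cells grew at least 48 hr at 37 °C; viability read by CellTiter-Glo luminescence.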
# VDR confirm: qHTS for Inhibitors of the vitamin D receptor (VDR): Hit Validation in Primary Screen | 840 tested, 89% active | shares compounds with VDR inhibitor | VDR-coactivator inhibition assay, qHTS confirmation | Potency, µM, most hits filed as inhibitors
# VDR FP: qHTS for Inhibitors of the vitamin D receptor (VDR): Hit Validation using a Fluorescein Assay | 840 tested, 48% active | shares compounds with VDR inhibitor | VDR-coactivator binding, fluorescein fluorescence polarization | Potency, µM (titrated, usually from 57.1 µM), for the others: top-dose activity change, negative = inhibition, actives largely listed as inhibitors
# VDR bla: qHTS for Inhibitors of the vitamin D receptor (VDR): Hit Validation using a Beta-Lactamase Assay; shares compounds with VDR inhibitor; VDR beta-lactamase reporter cells, FRET ratio; cells co-treated with VDR agonist LG190178; Potency, µM (titrated, usually from 46.1 µM), for the others: at the top dose activity change, negative = inhibition, usual class: inhibitors; 840 tested, 23% active; AID 602202, 2012; also: % is scaled to controls: 0 for no effect and ±100 for the full control effect
# VDR viability: qHTS for Inhibitors of the vitamin D receptor (VDR): Hit Validation using a Cytotoxicity Assay; Potency, µM (doses to about 48.3 µM), inactives show at the highest dose activity change, negative = cytotoxicity, usual class: cytotoxic; cytotoxicity counter-screen, cell viability, qHTS; 840 tested, 18% active; shares compounds with VDR inhibitor; AID 602204, 2012;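 also: plate controls were DMSO for no effect and high-concentration cycloheximide for full effect; nearly all actives have a fitted effect of over 75% in size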
# TbPYK inh: qHTS of Trypanosoma Brucei Inhibitors: Confirmatory Assay for Cherry-picked Compounds; shares compounds with PLK1 PBD inh; recombinant TbPYK, Kinase-Glo ATP luminescence; Potency, µM (top dose mostly 76.9 µM), inactives show at the highest dose activity change, negative = inhibition, actives largely listed as inhibitors; 890 tested, 67% active; AID 720569, 2013; also: % is scaled to controls: 0 for no effect and ±100 for the full control effect; nearly all actives have a fitted effect of over 70% in size
# TbPYK ADP-Glo: qHTS of Trypanosoma Brucei Inhibitors: Orthogonal Assay for Cherry-picked Compounds; shares compounds with PLK1 PBD inh; recombinant TbPYK, ADP-Glo luminescence, 60 min; Potency, µM (titrated, usually from 76.9 µM), inactives show at the top dose activity change, negative = inhibition, usual class: inhibitors; 890 tested, 62% active; AID 720584, 2013; also: % is scaled to controls: 0 for no effect and ±100 for the full control effect; nearly all actives have a fitted effect of over 75% in size
# Numbers without * were called inactive; ? = inconclusive; · = no result given; [ ] = another dose, or the depositor's remark. In the library only some 18% were active in any assay of this set; here they are far more common. Calls follow the shape of the dose curve; as a rule, active = well fitted curve in the direction sought with a large enough effect; inconclusive = small, poorly fitted or top-dose-only effect, or another doubt; inactive = no such curve, though single readings can be large; an effect the other way counts as inactive or inconclusive. Potency is read from the fitted curve at half-maximal effect.
SMILES,VDR inhibitor,DT40 TDP1 CPT,KAT2A inh,TDP1 block,PLK1 PBD inh,DT40 TDP1 no CPT,VDR confirm,VDR FP,VDR bla,VDR viability,others
CNC(C)(C)Cc1ccccc1,7%,-28%,1%,10%,-1%,1%,·,·,·,·,
CCOC(=O)c1c(NS(=O)(=O)c2ccccc2)n(CCCOC)c2nc3ccccc3nc12,?,?,22µM*,-4%,-25%,?,2.5*,2.2µM*,-8%,24%,
CC1COC2=C1C(=O)C(=O)c1c2ccc2c1CCCC2(C)C (stereo not given),7.1µM*,?,28µM*,20%,·,13µM*,?,14µM*,-10%,7%,
CCCN1[C@@H]2C[C@@H](O)CC[C@@H]2C[C@H]1C(=O)OC,·,·,·,4%,·,·,·,·,·,·,
O=c1ccc(=O)[nH][nH]1,·,·,·,2%,·,·,·,·,·,·,
CN1CCC(O)(c2cccs2)C(C(=O)c2cccs2)C1 (stereo not given),?,1.3µM*,-7%,1%,27µM*,3.7µM*,20*,25µM*,?,?,
Cc1cccn2c(=O)c3c(nc12)N1CCc2ccccc2C1C1(C3)C(=O)NC(=O)N(C)C1=O (stereo not given),5%,-2%,-3%,7%,2%,-4%,·,·,·,·,
CCOc1ccc(C2CC(c3c(O)n(C)c(=O)n(C)c3=O)=NN2)cc1 (stereo not given),-9%,5%,-5%,11%,-4%,?,·,·,·,·,
O=C(/C=C/c1ccc2c(c1)OCO2)c1c(O)n(CCC2=CCCCC2)c(=O)[nH]c1=O,?,?,29%,-6%,?,5.8µM*,5.6*,?,21µM*,-5%,
COc1ccc2c(c1)CCC1[C@@H]2CCC2(C)[C@@H](NCCCCCCN3C(=O)C=CC3=O)CC[C@@H]12 (stereo not given in full),0%,?,-5%,14%[56.1 µM],·,?,·,·,·,·,
COc1ccc(C=O)cc1,-29%,17%,-18%,1%,-4%,-13%,·,·,·,·,
CCN(CC)c1ccc(NC(=O)c2cccc(C)c2)cc1S(=O)(=O)Nc1ccccc1OC,50µM*,16µM*,-13%,-1%,3µM*,23µM*,?,?,8%,-3%,TbPYK inh=?;TbPYK ADP-Glo=?
CCC1C(C)=NN=C(c2ccc(OC)c(OC)c2)c2cc(OC)c(OC)cc21 (stereo not given),-2%,?,-6%,8%,·,?,·,·,·,·,
CN1C(=O)NC(=O)/C(=C\C=C\c2ccccc2[N+](=O)[O-])C1=O,11µM*,?,-18%,3%,1.2µM*,5.8µM*,4.2*,?,?,-7%,TbPYK inh=16µM*;TbPYK ADP-Glo=32µM*
O=C1NC(=O)C(=Cc2cc(Cl)ccc2OCc2ccc(C(=O)O)cc2)C(=O)N1,50µM*,0%,-1%,·,7.5µM*,-2%,?,?,26%,19%,TbPYK inh=25µM*;TbPYK ADP-Glo=32µM*
CCc1c(C)nc(N)nc1N1N=C1SCC(=O)OC,-7%,4%,-6%,5%,-8%,-9%,·,·,·,·,
Cc1c(C(=O)N2CCC3(CC2)OCCO3)oc2ccc(S(=O)(=O)N3CCCCC3)cc12,-16%,?,-2%,0%,2%,?,·,·,·,·,
O=C1NC(=O)C(=Cc2ccc(-c3ccc(S(=O)(=O)N4CCOCC4)cc3)o2)C(=O)N1,22µM*,?,-4%,·,2.7µM*,?,19*,?,34%,-9%,
CC(C)Br,·,·,·,11%,·,·,·,·,·,·,
CCCCn1c(O)c(C(=O)/C=C/c2ccc3c(c2)OCO3)c(=O)[nH]c1=O,?,?,-21%,·,-16%,?,11*,?,?,18%,
O=C1NC(=O)C(=Cc2ccc(Sc3ccccc3)o2)C(=O)N1,40µM*,?,-25%,-10%,0.67µM*,15µM*,11*,?,?,?,TbPYK inh=32µM*;TbPYK ADP-Glo=35µM*
C[C@H]1COC2=C1C(=O)C(=O)c1c2ccc2c1CCCC2(C)C,11µM*,5.2µM*,?,21%,27µM*,5.2µM*,20*,25µM*,-3%,9%,
COc1ccc(-n2c(=S)[nH]c3c(sc(=S)n3-c3ccccc3)c2=O)c(OC)c1,35µM*,21µM*,-28%,0%,2.4µM*,16µM*,3.4*,?,26%,20%,

# Compound activity deposited in PubChem BioAssay by National Center for Advancing Translational Sciences (NCATS).
